Results filed as inconclusive are left out. Calls of active or inactive are those of the source. Calls come from the whole dose curve; as a rule, active = well fitted curve in the direction sought with a large enough effect; inconclusive = small, poorly fitted or top-dose-only effect, or another doubt; inactive = no such curve, though single readings can be large; an effect the other way counts as inactive or inconclusive.
Key:
[1] = test system: NIH3T3; test: qHTS assay to identify novel small-molecules to repurpose for Merkel cell carcinoma treatment (AID 1296009); settings: MCC and control cell lines, CellTiter-Glo viability, 72 h; at 44.8 µM (top of the series) unless noted; note: nearly all actives have a fitted effect of over 60% in size
Method in brief: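 Luminescence from CellTiter-Glo, read 10 min after addition at room temperature, reported viability following a 72 hr, 37 degree celsius treatment with NPC or MIPE compounds in titration; values normalized to plate controls.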

[2] = test system: C33A; test: Primary qHTS to identify gynecologic anti-cancer compounds using libraries of approved drugs and bioactive compounds (AID 1345084); settings: Gynecologic cancer cell panel viability, ATPlite luminescence, 48 h; series mostly up to 57.5 µM; note: % is set by controls: 0 for no effect and ±100 for the full control effect; nearly all actives have a fitted effect of over 55% in size
Method in brief: (§1)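 ATP-based viability (ATPlite), 1,000 cells/well, 16 h pre-incubation, 48 h compound at 37 C, 5% CO2, 15 min RT before read.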

[3] = test system: CAOV3; test: as above; settings: Gynecologic cancer cell panel viability, ATPlite luminescence, 48 h; series mostly up to 57.5 µM
Method in brief: as §1

[4] = test system: CASKI; test: as above; settings: Gynecologic cancer cell panel viability, ATPlite luminescence, 48 h; series mostly up to 57.5 µM
Method in brief: as §1

[5] = test system: Es-2; test: as above; settings: Gynecologic cancer cell panel viability, ATPlite luminescence, 48 h; series mostly up to 57.5 µM
Method in brief: as §1

[6] = test system: HeLa; test: as above; settings: Gynecologic cancer cell panel viability, ATPlite luminescence, 48 h; series mostly up to 57.5 µM
Method in brief: as §1

[7] = test system: Hek293T; test: as above; settings: Gynecologic cancer cell panel viability, ATPlite luminescence, 48 h, control line for the selectivity index; series mostly up to 57.5 µM
Method in brief: as §1

[8] = test system: JEG-3; test: as above; settings: Gynecologic cancer cell panel viability, ATPlite luminescence, 48 h; series mostly up to 57.5 µM
Method in brief: as §1

[9] = test system: OV90; test: as above; settings: Gynecologic cancer cell panel viability, ATPlite luminescence, 48 h; series mostly up to 57.5 µM
Method in brief: as §1

[10] = test system: PA-1; test: as above; settings: Gynecologic cancer cell panel viability, ATPlite luminescence, 48 h; series mostly up to 57.5 µM
Method in brief: as §1

[11] = test system: SKOV3; test: as above; settings: Gynecologic cancer cell panel viability, ATPlite luminescence, 48 h; series mostly up to 57.5 µM
Method in brief: as §1

[12] = test system: Tov-21-G; test: as above; settings: Gynecologic cancer cell panel viability, ATPlite luminescence, 48 h; series mostly up to 57.5 µM
Method in brief: as §1

[13] = test system: Tov112D; test: as above; settings: Gynecologic cancer cell panel viability, ATPlite luminescence, 48 h; series mostly up to 57.5 µM
Method in brief: as §1

CC(=O)[C@@H]1C[C@H](C(C)(C)O[C@@H]2O[C@H](CO)[C@@H](O)[C@H](O)[C@H]2O)CC[C@@]2(CO)OC(=O)C[C@@H]12
inactive: outcome [1] inactive [at 17.4 µM] | Potency [2] | Potency [3] | outcome [4] | Potency [5] | Potency [6] | Potency [7] | Potency [8] | Potency [9] | Potency [10] | Potency [11] | Potency [12] | Potency [13]

C=C1CC23CC1CCC2C12OC(=O)C(C)(C(O)C(O)C1O)C2C3C(=O)O (configuration not stated)
inactive: outcome [1] | Potency [2] | Potency [3] | outcome [4] | Potency [5] | Potency [6] | Potency [7] | Potency [8] | Potency [9] | Potency [10] | Potency [12] | Potency [13]

O=C(/C=C/c1ccc(O)c(O)c1)O[C@@H]1[C@@H](O)[C@H](OC2CCCCC2O)O[C@H](CO)[C@H]1O (some centres not stated)
inactive: outcome [1] inactive [at 17.4 µM] | Potency [2] | Potency [3] | outcome [4] | Potency [5] | Potency [6] | Potency [7] | Potency [8] | Potency [9] | Potency [10] | Potency [11] | Potency [12] | Potency [13]

CC(C)=CC1C[C@](C)(O)[C@@H]2[C@H]3CCC4[C@@]5(C)CC[C@H](O[C@@H]6OC[C@H](O)[C@H](O[C@@H]7O[C@H](CO[C@@H]8O[C@H](CO)[C@@H](O)[C@H](O)[C@H]8O)[C@@H](O)[C@H](O)[C@H]7O)[C@H]6O[C@@H]6O[C@@H](C)[C@H](O)[C@@H](O)[C@H]6O)C(C)(C)[C@@H]5CC[C@@]4(C)[C@@]34CO[C@@]2(C4)O1 (some centres not stated)
inactive: outcome [1] inactive [at 9.27 µM] | activity change, negative = cytotoxicity [2] 25.2% [at 11.6 µM] | activity change, negative = cytotoxicity [3] 4.48% [at 11.6 µM] | activity change, negative = cytotoxicity [4] 12.3% [at 11.6 µM] | activity change, negative = cytotoxicity [5] 11.4% [at 11.6 µM] | activity change, negative = cytotoxicity [6] 6.98% [at 11.6 µM] | activity change, negative = cytotoxicity [7] -1.62% [at 11.6 µM] | activity change, negative = cytotoxicity [8] 8.28% [at 11.6 µM] | activity change, negative = cytotoxicity [9] 5% [at 11.6 µM] | activity change, negative = cytotoxicity [10] 0.967% [at 11.6 µM] | activity change, negative = cytotoxicity [11] 2.44% [at 11.6 µM] | activity change, negative = cytotoxicity [12] 9.39% [at 11.6 µM] | activity change, negative = cytotoxicity [13] 6.5% [at 11.6 µM]

CC(=O)O[C@@H]1[C@H](OC(C)=O)C[C@@]2(C)C(CC[C@@H](C)[C@]23Cc2c(O)cc4c(c2O3)CN([C@@H](CCC(=O)O)C(=O)O)C4=O)C1(C)C (some centres not stated)
inactive: outcome [1] inactive [at 17.4 µM] | Potency [2] | Potency [3] | outcome [4] | Potency [5] | Potency [6] | Potency [7] | Potency [8] | Potency [9] | Potency [10] | Potency [11] | Potency [12] | Potency [13]

C=C1CCC2C(C)(C)CC(O)CC2(C)C1CCC(C)CCOC(=O)CCC(=O)O (configuration not stated)
inactive: outcome [1] inactive [at 17.4 µM] | Potency [2] | Potency [3] | outcome [4] | Potency [5] | Potency [6] | Potency [7] | Potency [8] | Potency [9] | Potency [10] | Potency [11] | Potency [12] | Potency [13]

C=C(C)C(O)COc1ccc(CC(=O)O)cc1 (configuration not stated)
inactive: outcome [1] | Potency [2] | Potency [3] | outcome [4] | Potency [5] | Potency [6] | Potency [7] | Potency [8] | Potency [9] | Potency [10] | Potency [11] | Potency [12] | Potency [13]

CCC/C=C1\OC(=O)C2=C1CCC(O)C2O (configuration not stated)
inactive: outcome [1] | Potency [2] | Potency [3] | outcome [4] | Potency [5] | Potency [6] | Potency [7] | Potency [8] | Potency [9] | Potency [10] | Potency [11] | Potency [12] | Potency [13]

COc1ccc(CCC(=O)O)c(O[C@@H]2O[C@H](CO)[C@@H](O)[C@H](O)[C@H]2O)c1
inactive: outcome [1] | Potency [2] | Potency [3] | outcome [4] | Potency [5] | Potency [6] | Potency [7] | Potency [8] | Potency [9] | Potency [10] | Potency [11] | Potency [12] | Potency [13]

CC1=CC(=O)CC(C)(C)C1/C=C/C(C)OC1OC(COC2OCC(O)C(O)C2O)C(O)C(O)C1O (configuration not stated)
inactive: outcome [1] inactive [at 17.4 µM] | Potency [2] | Potency [3] | outcome [4] | Potency [5] | Potency [6] | Potency [7] | Potency [8] | Potency [9] | Potency [10] | Potency [11] | Potency [12] | Potency [13]

C=C(C(=O)O)C1CC(O)C2(C)CCCC(C)(O)C2C1 (configuration not stated)
inactive: outcome [1] | Potency [2] | Potency [3] | outcome [4] | Potency [5] | Potency [6] | Potency [7] | Potency [8] | Potency [9] | Potency [10] | Potency [11] | Potency [12] | Potency [13]
